PLK1 PBD block – PLK1 (human) polo-box domain binding inhibition; Potency, µM, for the others: max response, negative = inhibition, usual class: inhibitors; P53350; actives 2.8% (n = 360,000); AID 720504; Plk1 PBD binding of FITC phosphopeptide, fluorescence polarization; note: potency is the fitted concentration of half-maximal effect; series mostly up to about 57 µM; % is set by controls: 0 for no effect and ±100 for the full control effect; nearly all actives have a fitted effect of over 65% in size
Target sequence (P53350 whole entry, looked up, the tested form may be a part): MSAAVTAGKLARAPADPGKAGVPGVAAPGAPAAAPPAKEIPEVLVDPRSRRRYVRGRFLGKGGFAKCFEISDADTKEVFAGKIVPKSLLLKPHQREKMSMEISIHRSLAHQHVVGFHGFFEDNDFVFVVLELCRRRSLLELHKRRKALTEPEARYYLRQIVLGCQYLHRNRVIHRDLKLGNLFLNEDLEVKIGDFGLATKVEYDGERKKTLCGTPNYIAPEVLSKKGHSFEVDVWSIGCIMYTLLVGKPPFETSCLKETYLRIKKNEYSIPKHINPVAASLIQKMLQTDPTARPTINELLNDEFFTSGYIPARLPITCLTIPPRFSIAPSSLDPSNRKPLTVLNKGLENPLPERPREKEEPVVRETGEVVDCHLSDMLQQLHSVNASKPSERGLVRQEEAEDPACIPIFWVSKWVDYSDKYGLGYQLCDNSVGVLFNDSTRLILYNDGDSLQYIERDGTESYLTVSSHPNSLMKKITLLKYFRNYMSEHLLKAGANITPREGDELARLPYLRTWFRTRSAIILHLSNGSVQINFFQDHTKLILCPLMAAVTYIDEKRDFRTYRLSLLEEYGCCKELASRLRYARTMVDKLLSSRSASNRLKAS
BAZ2B block – inhibitors of human BAZ2B bromodomain | Potency, µM (top dose mostly 114 µM), for the others: top-dose activity change, negative = inhibition, actives largely listed as inhibitors | AlphaScreen BAZ2B-H3K14Ac peptide displacement | actives 4.4% (n = 360,000) | AID 504333; note: potency is the fitted concentration of half-maximal effect; % is set by controls: 0 for no effect and ±100 for the full control effect; nearly all actives have a fitted effect of over 60% in size
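Compounds, titrated to a top concentration of 110 uM, were incubated 30 min at room temperature with preformed BAZ2B/acetyl-K14 H3 peptide complex (50 nM each). Proximity signal was measured by AlphaScreen after 20 min with beads.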
JMJD2A Tudor inh – inhibitors of human JMJD2A Tudor domain; Potency, µM (titrated, usually from 114 µM), for inactives: top-dose activity change, negative = inhibition, most hits filed as inhibitors; AID 504339; actives 4.4% (n = 390,000); AlphaScreen JMJD2A-Tudor / H3K4me3 peptide binding; O75164; note: potency is the fitted concentration of half-maximal effect; % is set by controls: 0 for no effect and ±100 for the full control effect; nearly all actives have a fitted effect of over 50% in size
PI5P4K alpha inh – inhibitors of human PI5P4K alpha; PI5P4Kalpha enzyme, ADP-Glo luminescence, 60 min; stronger effect = lower value; AID 652105; max response, %; actives 1.2% (n = 330,000); active = max response of -50% or lower; inconclusive = between -30% and -50%; inactive = -30% or higher; note: value at the top dose of about 77 µM; % is set by controls: 0 for no effect and ±100 for the full control effect
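PI5P4Kalpha ADP-Glo assay; 5 microM ATP final; 60 min RT reaction; HEPES pH 7.4/EGTA/CHAPS, 5% DMSO; controls lacking substrate or enzyme; luminescent end-point.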
HP1b binding inh – blocks HP1-beta chromodomain binding to methylated histone tails; actives 0.56% (n = 390,000); Potency, µM (highest dose often 114 µM), for inactives: top-dose activity change, negative = inhibition, usual class: inhibitors; AlphaScreen HP1-beta / biotin-H3K9me3 peptide binding; P83916; note: potency is the fitted concentration of half-maximal effect; nearly all actives have a fitted effect of over 70% in size
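Compound inhibition of the preformed complex between 50 nM HP1-beta and 50 nM biotinylated H3K9me3 peptide was read by AlphaScreen. Buffer was PBS pH 7.4 with 0.01% Tween-20. Incubations ran 30 min at room temperature, with 10 ug/mL donor/acceptor beads.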
G9a block – inhibitors of human histone lysine methyltransferase G9a | Q96KQ7 | G9a H3K9 monomethylation, AlphaScreen, 2 h | Potency, µM (series often up to 102 µM), inactives show at the highest dose activity, negative = inhibition, hits mostly inhibitors | actives 8.8% (n = 350,000) | AID 504332; note: potency is the fitted concentration of half-maximal effect; % is set by controls: 0 for no effect and ±100 for the full control effect; nearly all actives have a fitted effect of over 75% in size
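Signal arises when biotinylated H3K9 peptide, once monomethylated, bridges streptavidin donor and antibody-captured acceptor beads. Enzyme at 20 nM was preincubated 15 min with test compounds; peptide 500 nM and SAM 20 uM then reacted for 2 h.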
An asterisk follows results filed as active; ? = inconclusive; . = no result given; [ ] = remark or other dose. Shown are actives, neighbours in structure and some others; about 12% of the full set was active somewhere. Unless noted, calls come from the whole dose curve; as a rule, active = well fitted curve in the direction sought with a large enough effect; inconclusive = small, poorly fitted or top-dose-only effect, or another doubt; inactive = no such curve, though single readings can be large; an effect the other way counts as inactive or inconclusive.

SMILES	PLK1 PBD block	BAZ2B block	JMJD2A Tudor inh	PI5P4K alpha inh	HP1b binding inh	G9a block
Nc1c(C(=O)O)sc2nc(-c3ccc(F)cc3)cc(-c3ccccc3)c12	30µM*	-16%	-23%	-14	59%	?
Cc1nc2nc(CNC(=O)OC(C)(C)C)nn2c(C)c1CCC(=O)NCc1ccc(F)cc1	.	-1%	0%	.	22%	-5%[59 µM]
COc1ccc(OC)c(-n2c(=S)[nH]c3c(sc(=S)n3-c3ccccc3C)c2=O)c1	?	?	89µM*	-22	-22%	31%[59 µM]
CC1(C(=O)NS(=O)(=O)c2cccc(OC(F)F)c2)CCN1C(=O)Cc1ccsc1 (stereo not drawn)	-3%	.	.	1	.	.
CCN(CC)c1ccc(NS(=O)(=O)c2cc3[nH]c(=O)c(=O)[nH]c3cc2C)c(C)c1	.	50µM*	45µM*	.	-29%	14µM*
Cc1ccc(/C=N/NC(=O)c2nnn(-c3nonc3N)c2CNc2ccccc2)cc1	19µM*	-32%	22µM*	-20	-7%	-9%
Cc1ccc(-c2c(C)n([O-])c3c([n+]2=O)CCCC3)cc1	?	-8%	56µM*	8	2%	-16%[59 µM]
COc1cc(-c2cc(OC)c3c(C)oc(C)c3c(=O)c2)ccc1OC(=O)c1cccc(Cl)c1	.	79µM*	?	.	2%	-53%[59 µM]
CC(C)C(Cl)=NOC(=O)Nc1ccc(F)cc1	13µM*	.	-12%	7	-6%	.
CCOC(=O)c1cccc(NC(=O)Cn2ncc3c(=O)oc4ccccc4c32)c1	.	.	-14%	.	23%	-12%[59 µM]
COc1ccccc1CNC(=O)CC(C)C	12µM*	2%	28µM*	?	?	-3%[59 µM]
Cc1cc2c(n1-c1ccc(C(=O)NCCc3ccccc3)cc1)CCC(C)C2 (stereo not drawn)	.	-14%	-19%	.	10%	-27%[59 µM]
Cc1cccc(Nc2nc(-c3ccc(O)cc3O)cs2)n1	-6%	?	?	-14	-2%	50µM*
CC(=O)Nc1ccc(C)c([N+](=O)[O-])c1	0%	6%	4%	-6	11%	-3%
Cc1ccc(CNC(=O)[C@]2(C(F)(F)F)C[C@H](CCc3ccccc3)CCCO2)o1	.	.	-30%	.	18%	.
CC1=C(C(=O)Nc2ccc(Cl)cc2)C(c2ccc(C(F)(F)F)cc2)n2nnnc2N1 (stereo not drawn)	.	-18%	-25%	.	37%	-5%[59 µM]
N#CC1=C(N)Oc2ccc3ccccc3c2C1c1cccnc1 (stereo not drawn)	-4%	-38%	-18%	-4	31%	45µM*
COc1ccc(C2/C=C\CN(CC3CC3)C(Cc3ccccc3)C(=O)N2Cc2ccc(F)cc2)cc1 (stereo not drawn)	.	.	-23%	.	28%	.
COc1ccc(OC)c(-c2csc(NC(=O)Cc3ccc(F)cc3)n2)c1	-7%	-39%	?	21	-14%	-16%
Cc1cc(CN(C)C(=O)c2ccc(OC3CCN(Cc4ccccn4)CC3)cc2)on1	-6%	-26%	-15%	10	37%	50µM*
CCC(C)c1ccc(OCc2ccc(C(=O)O)o2)cc1 (stereo not drawn)	2%	1%	-13%	2	19%	-7%
Cc1nc(SC(C)C(=O)c2c(N)n(C)c(=O)n(C)c2=O)c2c(C)c(C)sc2n1 (stereo not drawn)	-29%	-10%	?	9	12%	7.1µM*
COc1ccccc1N1CCN(C(=O)C2CCN(S(=O)(=O)c3cn(C)cn3)CC2)CC1	.	2%	8%	.	48%	-4%[12.7 µM]
CCOC(=O)Cn1c(S(=O)(=O)Cc2ccc(Cl)cc2)nc(-c2ccccc2)c1-c1ccccc1	2%	8%	-25%	.	3%	.
CC1CN(S(=O)(=O)c2ccc(C(=O)Nc3ccc(S(=O)(=O)Nc4ncccn4)cc3)cc2)CC(C)O1 (stereo not drawn)	-5%	8%	-6%	-8	30%	13%[59 µM]
